Compounds without any hit were thinned out: in the full panel of roughly 79,000, 15% have a hit. A number with no mark means an inactive call. Active and inactive are the calls of the source. Cut-off read from the data, not from the text of the source: active = growth inhibition above about 70%; inactive = the rest.
Columns and labels:
[1] = NCI Yeast Anticancer Drug Screen. Data for the rad50 strain (AID 155);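 note: 0% = growth of vehicle-only cultures of the same strain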; conditions: S. cerevisiae rad50 strain growth inhibition; at 50.0 µM; stronger effect = higher value
Summary of the method: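 Inhibition values express reduced yeast growth in compound-treated cultures relative to vehicle-treated controls.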

[2] = NCI Yeast Anticancer Drug Screen. Data for the mec2-1 strain (AID 157); conditions: S. cerevisiae mec2-1 strain, at 50.0 µM, stronger effect = higher value
Summary of the method: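 Compounds were applied to mec2-1 yeast cells. Their growth was then compared with that of vehicle-treated cultures to give growth inhibition.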

[3] = NCI Yeast Anticancer Drug Screen. Data for the sgs1 mgt1 strain (AID 161);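 note: 0% = growth of cultures given vehicle only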; conditions: S. cerevisiae sgs1 mgt1 strain, at 50.0 µM, stronger effect = higher value
Summary of the method: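 Compounds are added to genetically altered yeast, and growth is compared with cultures given vehicle alone to give percent inhibition.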

[4] = NCI Yeast Anticancer Drug Screen. Data for the cln2 rad14 strain (AID 165);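 note: 0% = growth equal to vehicle treated cultures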; conditions: S. cerevisiae cln2 rad14 strain, at 50.0 µM, stronger effect = higher value
Summary of the method: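 Strain: cln2 rad14 yeast, altered in cell cycle control and DNA damage repair. Read-out: growth inhibition vs vehicle.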

[5] = NCI Yeast Anticancer Drug Screen. Data for the bub3 strain (AID 167); conditions: S. cerevisiae bub3 mutant strain, at 50.0 µM, stronger effect = higher value
Summary of the method: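 Steps: expose the mutant yeast strain to compound; grow alongside vehicle-treated cultures; measure growth; express inhibition against the vehicle cultures.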

[6] = NCI Yeast Anticancer Drug Screen. Data for the mlh1 rad18 strain (AID 175); conditions: S. cerevisiae mlh1 rad18 strain growth inhibition; at 50.0 µM; stronger effect = higher value
Summary of the method: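 A repair-deficient yeast strain is exposed to test compound, and growth is scored relative to vehicle-treated controls.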

Compound | growth inhibition [1] | growth inhibition [2] | growth inhibition [3] | growth inhibition [4] | growth inhibition [5] | growth inhibition [6]
NNC(=O)C(O)C(O)C(=O)NN (stereo not drawn) | 8.5% | -6.8% | -20.2% | 46.6% | -8.05% | -8.1%
Cn1ncc2c(=O)[nH]c(NN)nc21 | -8.35% | -4.45% | -4.8% | -17.8% | -0.95% | -1.95%
COc1ccc(N(Cc2ccc(C)o2)C(=S)Nc2ccccc2)cc1 | -3.6% | -5.4% | 9.7% | 8.9% | 36% | 7.05%
CCOC1CCC(C(C)=O)C(C#N)(C#N)C1(C#N)C#N (stereo not drawn) | 38.1% | -9.55% | -21.6% | -7.35% | -37.9% | -42.5%
O=[N+]([O-])c1ccc(/C(CBr)=N/N2CCCCC2)cc1 | -19.6% | -24.9% | -4.6% | 3.55% | -9.65% | -13.6%
CCOc1ccc(OCC)c2c1C(=O)c1ccccc1C2=O | -6.8% | 15.3% | 1.15% | -1.3% | 9.15% | -5.8%
O=C1NC(=S)S/C1=C\c1c(Cl)cccc1Cl | 56.9% | 19% | 61.1% | 16.9% | 27.9% | 60.4%
CC(C)CCC[C@@H](C)[C@H]1CC[C@H]2[C@@H]3C[C@@H](O)[C@@]4(O)C[C@@H](O)CC[C@]4(C)[C@H]3CC[C@]12C | 27.6% | 8.65% | 14.1% | -12.4% | -7.25% | 19.5%
O=C(O)CCC(=O)Nc1cc(C(F)(F)F)ccc1Cl | 24.1% | 13.7% | 7.8% | 25.1% | 14.8% | 7.5%
COc1cc([N+](=O)[O-])cc(C(C)=O)c1O | 17.9% | 37.2% | 31.5% | 2.45% | 15.1% | 38.5%
COc1cc(C(=O)CCCC(=O)O)cc(OC)c1OC | -9.15% | 3.4% | 19.6% | 5.85% | 16.3% | 5.3%
CCOC(=O)c1ccccc1OCc1ccccc1 | 13.3% | 15.2% | 5.75% | -5.9% | 51.8% | 14.9%
CCN(CC)CCNc1ccc2ncn3c4c(OC)ccc(OC)c4c(=O)c1c23 | -21.1% | -22.2% | 0.9% | 22.6% | -47% | 62.1%
CCOC(=O)/C(C#N)=C/Nc1ccncc1 | 2.95% | -12.4% | 16.2% | 11.6% | 4.25% | 16%
CCCCc1cc(/C=N\NC(N)=O)c2ccccc2n1 | -0.6% | -14.2% | -1.1% | 1.45% | -5.35% | 18.8%
CC[C@@]12C=CC(=S)N(CCSc3ccccc3)[C@@H]1c1c(n(S(=O)(=O)c3ccc(OC)cc3)c3ccccc13)CC2 | -33% | -1.2% | 0.95% | -53% | -2.55% | 6%
CO/N=C(\C(=O)N(C)n1cnnc1)c1csc(NC(c2ccccc2)(c2ccccc2)c2ccccc2)n1 | 21.7% | 13.2% | 11.8% | 25.1% | 18.8% | 28%
CN(O)C(=O)Cc1ccccc1 | 3.5% | 6.05% | -0.1% | 15.8% | 13.9% | 16.4%
CCc1cccc(C)c1NC(=O)C(=O)CC(=O)c1ccc(Cl)cc1Cl | 26.9% | 14.8% | 7.65% | -35.4% | 2.15% | 27.2%

Compound | growth inhibition [1] | growth inhibition [2] | growth inhibition [3] | growth inhibition [4] | growth inhibition [5] | growth inhibition [6]
Nc1ccccc1Sc1ccc(C(=O)O)cc1[N+](=O)[O-] | 19.6% | 20.2% | 7.75% | -3.55% | 22.2% | -6.5%
O=C1C(=O)C([n+]2cccc3ccccc32)=C([O-])C2=C1C1c3ccccc3C2c2ccccc21 | 98.8% (active) | 98.4% (active) | 98.9% (active) | 98.8% (active) | 91% (active) | 98.6% (active)
OC1CCCCCCCCCCC1C(O)(C(F)(F)F)C(F)(F)F (stereo not drawn) | 99.3% (active) | 99.5% (active) | 99.8% (active) | 99% (active) | 99.6% (active) | 98.8% (active)
COc1cccc(CN(CC(=O)O)S(=O)(=O)c2ccc(C)cc2)c1 | -6.2% | 11.3% | -1% | -46.6% | -23.6% | 6.85%
Cc1ccc(-n2nc3c(c(C#N)c2=O)-c2ccccc2C3=O)cc1 | -27.6% | -4.4% | -31.8% | -38.5% | -2.7% | -14.3%
N=C1CCCS1 | -7.05% | -2.35% | -7.1% | -6.3% | -49.5% | -4.7%
CC(=O)Oc1c(C)cc2c(c1C)C(C)(C)CN2C(=O)C(C)(C)C | 16.9% | -20.2% | 17.6% | -7.15% | -1.3% | 7.9%
S=C1NCCOc2ccccc21 | -8.65% | -13.1% | -2.5% | -8.05% | -10.9% | -4.55%
O=Cc1cc(C=O)c2ccc(=O)[nH]c2n1 | 4.75% | 0.5% | -8.55% | 0.65% | -1.25% | -3.5%
CCCCC(CC)CSC[N+](C)(CC)CC (stereo not drawn) | 45% | 24.8% | 22.4% | 1.5% | 15.9% | 20.6%
Cc1ccc(S(=O)(=O)N(c2c(F)cc(C#N)cc2F)S(=O)(=O)c2ccc(C)cc2)cc1 | 51.7% | 6.35% | 32.8% | 30.1% | 2.6% | 31.6%
O=C(Nc1ccc(Cl)cc1C(F)(F)F)C(=O)Nn1c(=S)[nH]c2ccccc2c1=O | -5.9% | -15.2% | 8.5% | -2.7% | -1.1% | 18.9%
N=c1nccnn1O | 6.45% | 13.2% | -8.2% | 10.4% | -6.5% | 3.95%
CCOc1ccc(NC(=O)CC2SC(=Nc3ccc(C)cc3)NC2=O)cc1 (stereo not drawn) | -12.7% | -38.5% | -5.3% | 4.35% | -31.9% | -38%
O=C(O)C(Sc1ccccc1)c1ccccc1 (stereo not drawn) | 0.8% | -8.2% | -0.05% | -32.4% | -21.9% | -21.6%
O=C(O)CCCc1ccc(N(CCO)CCO)cc1 | 5.3% | 2.55% | -3.1% | 18% | 8.05% | 19%
Cc1nc(N)nc(C)c1Cl | -2.15% | 3.4% | 3.85% | 5.2% | -5.9% | -1.85%
C=CCN(N=O)C(=O)NCCCCC(NC(C)=O)C(=O)NCc1ccccc1 (stereo not drawn) | -10.2% | -22.6% | -21.9% | -6.3% | 5.1% | -14%
Cc1cccc(C)c1NC(=O)Oc1ccc(Cl)cc1Cc1ccccc1 | 98.5% (active) | 99.5% (active) | 99.6% (active) | 98.9% (active) | 99.3% (active) | 99.3% (active)

Source: PubChem BioAssay (NCI)
